# Screening data from PubChem.
# Shown are actives, neighbours in structure and some others; about 2.1% of the full set was active somewhere.
# IDE cell inh = inhibitors of human insulin-degrading enzyme in cells; P14735; HEK cells, FAbetaB cleavage, fluorescence polarization; inhibition, % at 5.59 µM; 320,000 tested, 0.41% active; AID 434962;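 active = percent inhibition above the average of all tested compounds plus 3 SD, set per screening campaign, cut at about 16% in these data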;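 also: IDE supplied by intact live HEK cells; FP after avidin binding of uncleaved biotin substrate so inhibition keeps polarization high; 0% = DMSO wells and 100% = 60 µM reference IDE inhibitor Ii1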
# IDE cell activ = IDE (human) activation, cell-based; P14735; HEK cells, FAbeta-B cleavage, fluorescence polarization; 0% vehicle, 100% cell-free pure enzyme wells; activation, % at 5.96 µM; 340,000 tested, 0.073% active;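 active = activation above the mean of all tested compounds plus 3 SD, set per screening campaign, cut at about 17% in these data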
# Mot1-301 SUMO = blocks SUMOylation pathway, rescuing yeast Mot1-301 growth; S. cerevisiae Mot1-301 growth rescue, ATP luminescence, 38.5C; percent above DMSO median, 100 means doubled; growth rescue, % at 18.8 µM; AID 2716; 320,000 tested, 1% active;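 active = every valid replicate shows activation above 250% relative to neutral control wells; inactive = the rest, any valid replicate at or below 250%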;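 also: OY570 slx delta 5 strain wells were the positive control but not used for scaling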
# HDAC3 inhib = blocks human histone deacetylase 3. O15379. recombinant HDAC3, fluorogenic peptide/trypsin coupled, fluorescence. inhibition, % at 8.3 µM. 320,000 tested, 0.15% active; in the data active = inhibition above about 26%, passing the limit was not always enough
# LANA-H2B inh = blocks KSHV LANA binding to histone H2A/H2B | cell-free LANA-H2A/H2B peptide, fluorescence polarization | inhibition, % (test concentration not listed) | Q9QR71 | 320,000 tested, 0.6% active; in the data active = inhibition mostly above about 10%, no sharp cut-off; inactive = mostly below about 6.7%
# Target sequence (Q9QR71 whole entry, looked up): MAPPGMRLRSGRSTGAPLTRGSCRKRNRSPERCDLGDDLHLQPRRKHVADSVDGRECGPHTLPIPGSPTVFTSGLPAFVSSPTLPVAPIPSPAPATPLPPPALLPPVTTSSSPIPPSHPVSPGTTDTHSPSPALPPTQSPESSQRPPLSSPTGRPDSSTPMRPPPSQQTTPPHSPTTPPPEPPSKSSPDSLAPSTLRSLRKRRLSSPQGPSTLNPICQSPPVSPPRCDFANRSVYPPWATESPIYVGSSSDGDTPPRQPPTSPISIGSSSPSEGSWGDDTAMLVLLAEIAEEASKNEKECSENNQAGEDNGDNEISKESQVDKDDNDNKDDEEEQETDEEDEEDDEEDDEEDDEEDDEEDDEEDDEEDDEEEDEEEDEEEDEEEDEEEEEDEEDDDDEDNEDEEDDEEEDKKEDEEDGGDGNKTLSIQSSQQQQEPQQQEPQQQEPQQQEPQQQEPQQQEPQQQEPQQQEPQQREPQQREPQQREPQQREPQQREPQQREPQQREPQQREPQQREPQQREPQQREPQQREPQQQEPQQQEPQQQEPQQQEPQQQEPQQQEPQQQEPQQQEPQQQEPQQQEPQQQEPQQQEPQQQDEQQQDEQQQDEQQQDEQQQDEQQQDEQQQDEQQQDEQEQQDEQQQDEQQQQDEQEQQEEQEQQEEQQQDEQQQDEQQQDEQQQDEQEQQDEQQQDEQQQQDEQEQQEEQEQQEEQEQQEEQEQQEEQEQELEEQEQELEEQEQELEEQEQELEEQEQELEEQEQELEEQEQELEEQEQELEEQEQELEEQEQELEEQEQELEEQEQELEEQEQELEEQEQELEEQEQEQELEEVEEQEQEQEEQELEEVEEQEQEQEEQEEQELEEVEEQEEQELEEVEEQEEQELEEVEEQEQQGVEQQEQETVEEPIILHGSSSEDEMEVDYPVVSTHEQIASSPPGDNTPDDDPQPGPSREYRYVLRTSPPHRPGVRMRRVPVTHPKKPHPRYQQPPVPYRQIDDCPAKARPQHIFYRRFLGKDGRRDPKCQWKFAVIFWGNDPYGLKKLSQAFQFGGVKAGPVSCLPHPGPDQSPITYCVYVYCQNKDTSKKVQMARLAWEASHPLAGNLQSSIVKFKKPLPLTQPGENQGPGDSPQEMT
# Yeast Mot1 SUMO = SUMO pathway inhibitors in yeast Mot1-301 growth; growth activity, percent, % at 42 µM; shares compounds with Mot1-301 SUMO; S. cerevisiae Mot1-301 galactose growth, ATP luminescence, 24 h; -100 = growth of slx-deleted rescue strain; 2,300 tested, under 10 active;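 active = Signal drops as the depositor expects, and the fitted half-maximal dose is no more than ten times the top valid tested dose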;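 also: more negative values mean stronger growth rescue toward the control strain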
# The depositor's hits bear a star; . = no result given; + = active, no number; [ ] = dose if it differs, or a comment.
SMILES,IDE cell inh,IDE cell activ,Mot1-301 SUMO,HDAC3 inhib,LANA-H2B inh,Yeast Mot1 SUMO
Cc1cc(NC(=O)CSc2ncn(-c3ccccc3)n2)no1,0,-3,925*,3,0,0
Fc1ccc2nc(C3CCN(Cc4nc(CC5CC5)no4)CC3)[nH]c2c1,1,2,460*,-5,0,0
O=C(CSc1ccc(Cl)cc1)N1N=CCC1c1ccccc1 (stereo not given),-1,-4,8,-4,-5,.
COC(=O)[C@@H]1C[C@@H]2CC[C@@H](O)C[C@@H]2N1Cc1ccc(N2CCN(C)CC2)cc1,3,7,522*,-4,-1,0
O=C(c1cc2ccccc2o1)N1CCCC1,-2,7,+,-5,2,0
Cc1ccc(C(=O)c2cc([N+](=O)[O-])ccc2N2CCCCC2)cc1C,-5,4,500*,10,-4,0
COc1ccc(C(=O)NCC(=O)Nc2ccccc2)cc1OC,3,0,449*,5,-1,1
Cc1ccc2c(c1)c1c(n2CCc2ccc(C)nc2)CCN(C)C1,0,6,1,2,5,.
Cc1cnc(NC(=O)Nc2ccc(OCc3ccccc3)cc2)c(Br)c1,1,6,26,5,-7,.
O=C1NC(=S)S/C1=C\c1cc(Cl)cc(Cl)c1O,.,-136,.,.,.,.
S=C(NCCc1c[nH]c2ccccc12)NC1CC1,7,-7,401*,-2,-1,0
COCC(=O)N1C[C@H]2CON(C)[C@H]2C[C@H]1c1cccc(-c2ccc(C#N)cc2)c1,.,-1,.,.,.,.
CCOc1ccc(NC(=O)CN(C)C(=O)CSCc2c(C)noc2C)cc1OCC,4,1,-2,-4,-1,.
O=C(NN1C(=O)/C(=C/c2ccc(O)c([N+](=O)[O-])c2)SC1=S)c1ccccc1Cl,4,-1,20,14,1,.
COc1ccccc1OCCCn1cc(C#N)c2ccccc21,-1,3,832*,14,1,0
Cn1c(=O)nc2n(Cc3ccccc3)c3ccccc3cc-2c1=O,4,1,417*,-54,0,-1
CC(NC(=O)CNC(=O)c1sc2ccccc2c1Cl)c1ccc(S(N)(=O)=O)cc1 (stereo not given),4,-3,-9,-4,-5,.
Oc1c(Br)cc(Br)cc1/C=N/N1CCN(Cc2ccccc2)CC1,3,1,842*,-1,6,0
COc1cc2ccccc2cc1C(=O)Nc1ccc(CN2CCOCC2)cc1,0,0,394*,-3,-1,-1
CN(c1cccnc1)c1ncnc2[nH]ncc12,-5,1,+,1,-1,0
O=C(O)c1ccc2c3c(cccc13)C(=O)N(c1ccccc1)C2=O,4,5,-13,7,3,.
O=C(N=C1SC2CS(=O)(=O)CC2N1Cc1ccccc1Cl)C1CCCO1 (stereo not given),1,10,2,0,-3,.
C/C(O)=C(\N=Nc1cc(C)ccc1O)C(N)=O,-6,.,+,-1,8,1
O=C(OCC(=O)N1CCN(Cc2ccccc2)CC1)c1ccc(Cl)cc1,3,1,450*,-1,-9,1
COc1ccccc1Nc1ncnc2nc[nH]c12,5,2,8,-6,1,.
SMILES,IDE cell inh,IDE cell activ,Mot1-301 SUMO,HDAC3 inhib,LANA-H2B inh,Yeast Mot1 SUMO
CC(C)NC(=O)NC(=O)COC(=O)CCCSc1nc2ccccc2s1,0,-2,505*,12,-2,0
CCc1ccc(NC(=S)N(Cc2cccc(Br)c2)CC2CCC(C(=O)O)CC2)cc1 (stereo not given),-2,3,592*,3,4,-1
CC(C)C(OC(=O)CN1C(=O)COc2ccccc21)C(=O)NC1CCCC1 (stereo not given),1,9,784*,2,0,0
COc1cccc(OC)c1C(=O)Nc1ccc2c(c1)N(S(=O)(=O)c1cccs1)CCC2,5,-2,490*,2,-3,0
Nc1ccn(CC(=O)N[C@H](CO)Cc2c[nH]c3ccccc23)c(=O)n1,4,-2,-2,-1,0,.
O=C(COC(=O)c1cc([N+](=O)[O-])ccc1N1CCOCC1)Nc1c(Cl)cccc1C(F)(F)F,0,8,-11,3,-2,.
CCOC(=O)c1ccc(NC(=S)NCCCN2CCOCC2)cc1,3,3,622*,7,-2,0
Cc1cccc(OCCC(=O)Nc2ccc(F)c(F)c2)c1,-3,0,380*,8,2,0
COc1cccc(COC(=O)C2CCN(S(=O)(=O)c3ccc(C)cc3)CC2)c1OC,-5,0,52,2,3,.
CN1CCN(CC(O)COc2ccc(C34CC5CC(CC(C5)C3)C4)cc2)CC1 (stereo not given),.,9,.,.,.,.
Cc1nc(CCNC(=O)c2ccccc2)cs1,3,7,641*,0,-7,0
COc1ccc2c(C(=O)CN3CCC(C)CC3)c[nH]c2c1,3,-4,-12,5,3,.
Cc1cc(-c2nn(-c3ccccc3F)cc2CN2CCN(c3ccccn3)CC2)c(C)s1,-2,0,378,-1,-6,.
O=C(NC1CC1)c1ccc(NS(=O)(=O)c2ccccc2)cc1,6,2,9,-3,-2,.
O=C(CN1C(=O)C2CC=CCC2C1=O)NCc1ccc2c(c1)OCO2 (stereo not given),0,3,0,5,1,.
Cc1c(NC(=O)COC(=O)/C=C/c2cccc(Cl)c2)c(=O)n(-c2ccccc2)n1C,-3,3,-8,-3,0,.
CCCNC(=O)c1cc2c(C(F)(F)F)nn(C)c2s1,-1,1,859*,4,4,0
Cc1ccc(OC(C)C(=O)N(C)c2ccccc2)c([N+](=O)[O-])n1 (stereo not given),-1,5,7,2,1,.
CCOc1ccc(NC(=O)Nc2ccc3nsnc3c2)cc1,-2,5,+,-2,-9,1
CCOc1cc(/C=C2\NC(=O)NC2=O)ccc1OC(C)C(=O)O (stereo not given),-2,6,514*,0,-7,1
C=CCNc1ncnc2c1[nH]c1ccccc12,5,5,.,-17,2,.
COc1ccc(NC(=O)COC(=O)c2ccc(OCc3c(C)noc3C)cc2)cc1OC,5,0,-5,-2,1,.
CCOc1ccc(S(=O)(=O)N2CCCCC2)cc1NC(=O)CCNC(=O)c1ccco1,.,2,.,.,.,.
